# Test results taken from PubChem BioAssay (EPA / NIEHS).
# Calls of active or inactive are those of the source. The calls were made as follows: active = hit-call score of the fitted dose curve at least 0.9, where 1 is the maximum; inactive = score below 0.9.
# What was measured:
# Details in all cases: mRNA level, 48 h; actives raise or lower the signal
# CYP2E1 (gene 1571) = assay: LTEA_HepaRG_CYP2E1: Life Technologies and Expression Analysis (LTEA) Assay for CYP2E1 using HepaRG (AID 2283485)
# Summary of the method: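 HepaRG cells, plated 48 h, then exposed 48 h in serum-free induction medium to eight half-log concentrations from 100 uM in 0.5% DMSO, duplicate. CYP2E1 mRNA by qRT-PCR, normalized to ACTB/GAPDH/POLR2A; bidirectional fit versus DMSO.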
# CYP4A11 (gene 1579) = assay: LTEA_HepaRG_CYP4A11: Life Technologies and Expression Analysis (LTEA) Assay for CYP4A11 using HepaRG (AID 2283486)
# Summary of the method: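 Readout is CYP4A11 transcript level by qRT-PCR, normalized to three housekeeping genes and fitted bidirectionally against 0.5% DMSO. Human HepaRG cells were treated 48 h, in duplicate, with an 8-point half-log series topping at 100 uM.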
# [1] = read-out: Cytochrome P450 3A4 (Homo sapiens) (UniProt P08684); assay: LTEA_HepaRG_CYP3A4: Life Technologies and Expression Analysis (LTEA) Assay for CYP3A4 using HepaRG (AID 2283487)
# Summary of the method: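 CYP3A4 transcript measured by TaqMan qRT-PCR and normalized to three housekeeping genes after 48 h chemical exposure of human HepaRG cells. Top concentration 100 uM, half-log steps, 0.5% DMSO vehicle; gain or loss fitted against DMSO baseline.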
# [2] = read-out: DNA damage-inducible transcript 3 (DDIT3), DDIT3 (gene 1649); assay: LTEA_HepaRG_DDIT3: Life Technologies and Expression Analysis (LTEA) Assay for DNA damage-inducible transcript 3 (DDIT3) using HepaRG (AID 2283488)
# Summary of the method: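 HepaRG cells, 48 h after plating, exposed 48 h in serum-free induction medium to 8 half-log concentrations up to 100 uM in 0.5% DMSO, in duplicate. DDIT3 mRNA measured by TaqMan qRT-PCR, normalized to ACTB, GAPDH and POLR2A. Fitted bidirectionally against DMSO.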
# [3] = read-out: Pro-epidermal growth factor (Homo sapiens) (UniProt P01133); assay: LTEA_HepaRG_EGF: Life Technologies and Expression Analysis (LTEA) Assay for Epidermal growth factor (EGF) using HepaRG (AID 2283489)
# Summary of the method: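 EGF transcript measured by Fluidigm TaqMan qRT-PCR with three housekeeping genes for normalization, 48 h after dosing HepaRG cultures in duplicate (top 100 uM, half-log steps, 0.5% DMSO vehicle). Gain or loss relative to DMSO fitted.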
# [4] = read-out: Ezrin (EZR), EZR (gene 7430); assay: LTEA_HepaRG_EZR: Life Technologies and Expression Analysis (LTEA) Assay for Ezrin (EZR) using HepaRG (AID 2283491)
# Summary of the method: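 HepaRG, 48 h chemical exposure, 8-pt half-log series from 100 uM, 0.5% DMSO vehicle, duplicates. Read-out: EZR mRNA by TaqMan qRT-PCR (Fluidigm array), housekeeping-normalized; bidirectional curve fit vs DMSO baseline.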
# [5] = read-out: Cytochrome P450 3A7 (Homo sapiens) (UniProt P24462); assay: LTEA_HepaRG_CYP3A7: Life Technologies and Expression Analysis (LTEA) Assay for CYP3A7 using HepaRG (AID 2283492)
# Summary of the method: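 CYP3A7 transcript measured by qRT-PCR (ACTB, GAPDH, POLR2A normalization) after 48 h chemical exposure of HepaRG cells in duplicate. Eight half-log concentrations, maximum 100 uM, 0.5% DMSO vehicle; bidirectional curve fitting against DMSO baseline.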
# CYP3A5 (gene 1577) = assay: LTEA_HepaRG_CYP3A5: Life Technologies and Expression Analysis (LTEA) Assay for CYP3A5 using HepaRG (AID 2283493)
# Summary of the method: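 HepaRG cells, plated 48 h then in serum-free induction medium, dosed in duplicate for 48 h with eight half-log concentrations up to 100 uM in 0.5% DMSO. Gene mRNA by Fluidigm TaqMan qRT-PCR, normalized to ACTB, GAPDH, POLR2A.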
# [6] = read-out: Fatty Acid-Binding Protein 1 (FABP1), FABP1 (gene 2168); assay: LTEA_HepaRG_FABP1: Life Technologies and Expression Analysis (LTEA) Assay for Fatty Acid-Binding Protein 1 (FABP1) using HepaRG (AID 2283494)
# Summary of the method: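 HepaRG, 48 h post-plating switched to serum-free induction medium, then dosed 48 h (duplicate, 8 pts, ≤100 uM, 0.5% DMSO). RNA → Fluidigm TaqMan qRT-PCR, FABP1 normed to ACTB/GAPDH/POLR2A. Bidirectional curve fit vs DMSO.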
# [7] = read-out: Early growth response protein 1 (EGR1) transcription factor, EGR1 (gene 1958); assay: LTEA_HepaRG_EGR1: Life Technologies and Expression Analysis (LTEA) Assay for Early growth response protein 1 (EGR1) transcription factor using HepaRG (AID 2283490)
# Summary of the method: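 Read-out is EGR1 mRNA level by qRT-PCR, normalized to three housekeeping genes and analysed for gain or loss of signal against 0.5% DMSO. Source cells: human HepaRG, treated 48 h at up to 100 uM in half-log dilutions.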
# Chain of Cytochrome P450 3A7 (Homo sapiens) (P24462 whole entry, looked up): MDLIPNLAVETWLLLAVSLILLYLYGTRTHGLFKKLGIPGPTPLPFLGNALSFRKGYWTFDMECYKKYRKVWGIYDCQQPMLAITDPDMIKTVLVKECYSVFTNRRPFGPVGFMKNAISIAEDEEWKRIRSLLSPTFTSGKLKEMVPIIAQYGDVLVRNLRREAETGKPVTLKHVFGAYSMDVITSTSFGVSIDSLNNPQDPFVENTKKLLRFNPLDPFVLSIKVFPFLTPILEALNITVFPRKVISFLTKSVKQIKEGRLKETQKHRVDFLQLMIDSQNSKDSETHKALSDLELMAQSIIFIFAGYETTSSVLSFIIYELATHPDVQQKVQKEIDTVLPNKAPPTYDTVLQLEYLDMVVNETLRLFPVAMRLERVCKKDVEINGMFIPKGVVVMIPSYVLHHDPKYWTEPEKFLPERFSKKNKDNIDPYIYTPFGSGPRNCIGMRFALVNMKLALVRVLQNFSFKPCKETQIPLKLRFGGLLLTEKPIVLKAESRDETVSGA
# Chain of Cytochrome P450 3A4 (Homo sapiens) (P08684 whole entry, looked up): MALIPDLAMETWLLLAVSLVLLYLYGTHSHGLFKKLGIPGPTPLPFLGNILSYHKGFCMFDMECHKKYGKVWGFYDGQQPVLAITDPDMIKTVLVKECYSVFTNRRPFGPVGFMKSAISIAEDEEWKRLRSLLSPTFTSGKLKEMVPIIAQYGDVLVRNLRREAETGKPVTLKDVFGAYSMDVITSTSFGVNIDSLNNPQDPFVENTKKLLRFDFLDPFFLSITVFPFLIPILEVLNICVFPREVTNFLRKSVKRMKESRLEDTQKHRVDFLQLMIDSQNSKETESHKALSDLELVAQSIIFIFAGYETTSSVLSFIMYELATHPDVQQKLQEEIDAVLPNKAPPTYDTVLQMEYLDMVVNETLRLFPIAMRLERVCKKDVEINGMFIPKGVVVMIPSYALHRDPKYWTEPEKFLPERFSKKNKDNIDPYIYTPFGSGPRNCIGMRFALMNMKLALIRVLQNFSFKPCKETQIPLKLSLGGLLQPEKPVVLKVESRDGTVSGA
smiles,measurement,setting,value
CCCCCCCCN(C)CCCCCCCC,outcome,CYP2E1 (gene 1571),inactive
same,outcome,CYP4A11 (gene 1579),inactive
same,outcome,[1],inactive
same,outcome,[2],inactive
same,outcome,[3],inactive
same,outcome,[4],inactive
same,outcome,[5],inactive
same,outcome,CYP3A5 (gene 1577),inactive
same,outcome,[6],inactive
CCN(CC)C(=O)c1cc(S(=O)(=O)Cc2ccccc2)c(N2CCC(c3ccccc3)CC2)cc1N(CC)CCN(C)C,AC50,CYP2E1 (gene 1571),26 µM (active)
same,AC50,CYP4A11 (gene 1579),30.5 µM (active)
same,AC50,[1],34.7 µM (active)
same,AC50,[2],22.9 µM (active)
same,outcome,[3],inactive
same,AC50,[7],28.8 µM (active)
same,outcome,[4],inactive
same,AC50,[5],1.9 µM (active)
same,AC50,CYP3A5 (gene 1577),32.2 µM (active)
same,outcome,[6],inactive
Clc1cc(Cl)c2c(c1)N=C1CCCCCN1C2,AC50,CYP2E1 (gene 1571),32.1 µM (active)
same,outcome,CYP4A11 (gene 1579),inactive
same,AC50,[1],11.1 µM (active)
same,outcome,[2],inactive
same,outcome,[3],inactive
same,outcome,[4],inactive
same,AC50,[5],7.11 µM (active)
same,outcome,CYP3A5 (gene 1577),inactive
same,outcome,[6],inactive
NCc1cccc(C2CCN(C(=O)c3ccc(C#Cc4ccccc4F)o3)CC2)c1,AC50,CYP2E1 (gene 1571),79.3 µM (active)
same,AC50,CYP4A11 (gene 1579),82.4 µM (active)
same,AC50,[1],75.2 µM (active)
same,AC50,[2],75.4 µM (active)
same,outcome,[3],inactive
same,outcome,[4],inactive
same,AC50,[5],77.7 µM (active)
same,AC50,CYP3A5 (gene 1577),81.1 µM (active)
same,outcome,[6],inactive
c1ccc(C[n+]2cccc3ccccc32)cc1,AC50,CYP2E1 (gene 1571),24.6 µM (active)
same,AC50,CYP4A11 (gene 1579),22.3 µM (active)
same,AC50,[1],33.4 µM (active)
same,AC50,[2],30.9 µM (active)
same,outcome,[3],inactive
same,AC50,[4],14.7 µM (active)
same,AC50,[5],31.7 µM (active)
same,outcome,CYP3A5 (gene 1577),inactive
same,AC50,[6],31.7 µM (active)
NC(=O)c1nc(-c2cccc(-c3cc(F)ccc3OCC(F)(F)C(F)(F)F)c2)n[nH]1,AC50,CYP2E1 (gene 1571),16.9 µM (active)
same,AC50,CYP4A11 (gene 1579),12.3 µM (active)
same,AC50,[1],81.1 µM (active)
same,AC50,[2],78.1 µM (active)
same,outcome,[3],inactive
same,outcome,[4],inactive
same,outcome,[5],inactive
same,outcome,CYP3A5 (gene 1577),inactive
same,AC50,[6],50 µM (active)
CCCC(=O)OCCC(C)C,outcome,CYP2E1 (gene 1571),inactive
same,outcome,CYP4A11 (gene 1579),inactive
same,outcome,[1],inactive
same,outcome,[2],inactive
same,outcome,[7],inactive
same,outcome,[4],inactive
same,outcome,[5],inactive
same,outcome,CYP3A5 (gene 1577),inactive
same,outcome,[6],inactive
CCCCCCCCCCCC[N+](C)(C)C,AC50,CYP2E1 (gene 1571),94.1 µM (active)
same,AC50,CYP4A11 (gene 1579),76.2 µM (active)
same,AC50,[1],58.6 µM (active)
same,AC50,[2],78.1 µM (active)
same,outcome,[3],inactive
same,AC50,[4],83.7 µM (active)
same,outcome,[5],inactive
same,AC50,CYP3A5 (gene 1577),86.6 µM (active)
same,AC50,[6],93.9 µM (active)
O=C(O)Cc1cc(I)c(Oc2ccc(O)c(I)c2)c(I)c1,AC50,CYP2E1 (gene 1571),70.6 µM (active)
same,AC50,CYP4A11 (gene 1579),74 µM (active)
same,AC50,[1],41.6 µM (active)
same,AC50,[2],78.9 µM (active)
same,outcome,[3],inactive
same,outcome,[4],inactive
same,AC50,[5],0.0294 µM (active)
same,AC50,CYP3A5 (gene 1577),0.0881 µM (active)
same,AC50,[6],89.8 µM (active)
COc1cccc([C@H](O)C2CCN(CCc3ccc(F)cc3)CC2)c1OC,AC50,CYP2E1 (gene 1571),16.7 µM (active)
same,outcome,CYP4A11 (gene 1579),inactive
same,AC50,[1],50 µM (active)
same,AC50,[2],70.5 µM (active)
same,outcome,[3],inactive
same,outcome,[4],inactive
same,outcome,[5],inactive
same,outcome,CYP3A5 (gene 1577),inactive
same,outcome,[6],inactive
O=C(O)c1ccccc1-n1cc(C(=O)O)c(=O)c2cc(Nc3c(F)cc(F)cc3Cl)c(Cl)cc21,AC50,CYP2E1 (gene 1571),25.5 µM (active)
same,outcome,CYP4A11 (gene 1579),inactive
same,AC50,[1],3.09 µM (active)
same,outcome,[2],inactive
same,outcome,[3],inactive
same,outcome,[7],inactive
same,outcome,[4],inactive
same,AC50,[5],3 µM (active)
same,outcome,CYP3A5 (gene 1577),inactive
same,outcome,[6],inactive
Oc1ccc2ccccc2c1,outcome,CYP2E1 (gene 1571),inactive
same,outcome,CYP4A11 (gene 1579),inactive
same,outcome,[1],inactive
same,outcome,[2],inactive
same,outcome,[3],inactive
same,outcome,[4],inactive
same,outcome,[5],inactive
same,outcome,CYP3A5 (gene 1577),inactive
same,outcome,[6],inactive
O=C(OCCCCCCOC(=O)c1ccccc1)c1ccccc1,outcome,CYP2E1 (gene 1571),inactive
same,outcome,CYP4A11 (gene 1579),inactive
same,outcome,[1],inactive
same,outcome,[2],inactive
same,outcome,[3],inactive
same,outcome,[7],inactive
same,outcome,[4],inactive
same,outcome,[5],inactive
same,outcome,CYP3A5 (gene 1577),inactive
same,outcome,[6],inactive
c1ccc2n[nH]nc2c1,outcome,CYP2E1 (gene 1571),inactive
same,outcome,CYP4A11 (gene 1579),inactive
same,outcome,[1],inactive
same,outcome,[2],inactive
same,outcome,[3],inactive
same,outcome,[4],inactive
same,outcome,CYP3A5 (gene 1577),inactive
same,outcome,[6],inactive
CC1=CC(=O)/C(=C(/C)O)C(=O)O1,outcome,CYP2E1 (gene 1571),inactive
same,outcome,CYP4A11 (gene 1579),inactive
same,outcome,[1],inactive
same,outcome,[2],inactive
same,outcome,[3],inactive
same,outcome,[4],inactive
same,outcome,[5],inactive
same,outcome,CYP3A5 (gene 1577),inactive
same,outcome,[6],inactive
O=C1CCC(C2CCCCC2)CC1,outcome,CYP2E1 (gene 1571),inactive
same,outcome,CYP4A11 (gene 1579),inactive
same,AC50,[1],32.5 µM (active)
same,outcome,[2],inactive
same,outcome,[3],inactive
same,outcome,[4],inactive
same,outcome,[5],inactive
same,outcome,CYP3A5 (gene 1577),inactive
same,outcome,[6],inactive
Cc1ccc2oc(CN(Cc3ccccc3)C(=O)Nc3c(F)cc(F)cc3F)c(-c3ccc(Cl)cc3)c2c1,AC50,CYP2E1 (gene 1571),28.4 µM (active)
same,AC50,CYP4A11 (gene 1579),34.8 µM (active)
same,AC50,[1],5.39 µM (active)
same,AC50,[2],64.3 µM (active)
same,outcome,[3],inactive
same,outcome,[4],inactive
same,AC50,[5],11.1 µM (active)
same,outcome,CYP3A5 (gene 1577),inactive
same,AC50,[6],13 µM (active)
CN(C[C@@H](CC[N+]12CCC(C3CCCCC3)(CC1)CC2)c1ccc(Cl)c(Cl)c1)C(=O)c1cc(C(F)(F)F)cc(C(F)(F)F)c1,AC50,CYP2E1 (gene 1571),13.7 µM (active)
same,AC50,CYP4A11 (gene 1579),21.1 µM (active)
same,AC50,[1],30.9 µM (active)
same,AC50,[2],12.1 µM (active)
same,outcome,[3],inactive
same,outcome,[4],inactive
same,AC50,[5],28.6 µM (active)
same,AC50,CYP3A5 (gene 1577),68.8 µM (active)
same,AC50,[6],12.5 µM (active)
Cc1cccc2ccccc12,outcome,CYP2E1 (gene 1571),inactive
same,outcome,CYP4A11 (gene 1579),inactive
same,outcome,[1],inactive
same,outcome,[2],inactive
same,outcome,[7],inactive
same,outcome,[4],inactive
same,outcome,[5],inactive
same,outcome,CYP3A5 (gene 1577),inactive
same,outcome,[6],inactive
